MITF primary: MITF inhibitors, primary screen, biochemical, AlphaScreen, human; Microphthalmia-associated transcription factor (Homo sapiens), O75030; AlphaScreen MITF homodimerization, bead proximity signal; inhibition, % at 2.6 µM; 0.91% of 650,000 active; in the data active = inhibition above about 50%
GPR151 activ: activators of human GPR151, primary screen, cell-based, PathHunter beta-arrestin, luminescence; PathHunter beta-arrestin GPR151 cells; activation, % at 11.2 µM; G-protein coupled receptor 151 (Homo sapiens), Q8TDV0; 1% of 650,000 active; in the data active = activation above about 4.9%
FBW7 act: FBW7 E3 ligase activators, primary screen, biochemical, AlphaScreen, human; normalized activity (activation), % at 26.1 µM; AlphaScreen FBW7–phospho-cyclin E peptide binding, activator screen; AID 1259310, 2017; F-box/WD repeat-containing protein 7 (Homo sapiens), Q969H0; 0.13% of 650,000 active; in the data active = normalized activity above about 1.9%;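 note: purified mutant Fbw7 with reduced substrate affinity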
TEAD-YAP inh: TEAD-YAP interaction inhibition, primary screen, TEAD-YAP interaction inhibitor project, luminescence, HEK-TIYL cells. AID 1259422, 2018. inhibition, % at 9.12 µM. TEAD-Gal4/YAP UAS-luciferase luminescence. 1.4% of 640,000 active; in the data active = inhibition above about 32%
Hits are given with their value; 0 = inactive. This is a sample that favours compounds with a hit; in the whole collection about 3.5% have one here.

SMILES	MITF primary	GPR151 activ	FBW7 act	TEAD-YAP inh
Cc1cc(C2C(=O)c3ccccc3C2=O)nc2ccccc12	0	0	0	48.6
CCNc1cc(N2CCC3(CC2)OCCO3)c2noc3c2c1C(=O)c1ccccc1-3	0	0	0	39
Cc1noc(C)c1-c1nc(Nc2ccccc2)c2ncn(C3CCCCC3)c2n1	0	0	0	75
Cc1ccc2nc(C(F)(F)F)c(C#N)c(N)c2c1	0	0	0	45
C/C=C/C1OC23CCCCC2C(C#N)(C#N)C1(C#N)C(=N)O3 (configuration not stated)	0	0	0	0
CC1=C/C(=N\S(=O)(=O)c2ccc(C)cc2)C=CC1=O	70.5	0	0	0
Cc1ccc(S(=O)(=O)N2CCCC(N3CCOCC3)C2)cc1Cl (configuration not stated)	0	0	0	0
COCCOC(=O)c1[nH]c2c(c1C)C(=O)CC(c1ccco1)C2 (configuration not stated)	0	0	0	49.3
CCOC(=O)N1CCC(NC(=O)Cn2c3ccccc3c(=O)c3cc(C)ccc32)CC1	0	0	0	0
C=CCN1C(=O)/C(=C\c2cc(C)n(-c3ccccc3F)c2C)C(C(=O)OC)=C1C	0	0	0	36
OCCCNc1cc(-c2ccccc2)nc(-c2ccccn2)n1	0	0	0	78.3
CCOC(=O)CC(NC(=O)Cc1ccccc1)c1ccccc1Cl (configuration not stated)	0	0	0	0
Cc1ccccc1N1C(=O)C(N2C(=O)c3ccccc3C2=O)C1C(=O)O (configuration not stated)	0	0	0	0
Cn1c(=O)c2c(nc(SCc3cccc(I)c3)n2Cc2cccc(Cl)c2)n(C)c1=O	0	0	0	0
O=C(O)c1cccc(COc2ccc(I)cc2)c1	0	0	0	65
O=c1[nH]c(Nc2ccccc2)nnc1Cc1ccccc1Cl	0	0	0	0
O=C(O)C1C2CC=CC2c2cc(Oc3ccccc3)cc3c2N1CC1CC=CC31 (configuration not stated)	0	0	2.3	0
NC(=O)c1c(NC(=O)c2cccc(Br)c2)sc2c1CCCC2	0	0	0	47
Cc1cccc(Cn2ccn(-c3cccc(Cl)c3)c(=O)c2=O)c1	0	0	0	51
CCCCOc1ccc(C(=O)Nc2nnc(CC)s2)cc1	0	0	0	0
CS(=O)(=O)N(CC(=O)N1CCCCCC1)c1ccc(F)c(Cl)c1	0	0	0	0
COc1ccc(OC)c(C2CC(=O)c3c([nH]c(C(=O)OCCSC)c3C)C2)c1 (configuration not stated)	0	0	0	0
CCN1CCN(C2=CC(=[N+]3CCCC3)CC(C)(C)C2)CC1	0	0	0	0
CCCCOc1c(Cl)cc(C(=O)O)cc1OC	0	0	0	0
O=C(Nc1ccc(F)cc1)c1cccc(S(=O)(=O)Nc2ccccc2)c1	0	0	0	0
SMILES	MITF primary	GPR151 activ	FBW7 act	TEAD-YAP inh
CCOc1ccc(-c2nnc3ccc(SCC(=O)N4CCCCCC4)nn23)cc1	0	0	0	0
Cc1cccc(NS(=O)(=O)N2CCCCC2)c1	0	0	0	0
Cc1sc(NC(=O)c2cc(-c3ccc(C(C)(C)C)cc3)nc3ccccc23)c(C(N)=O)c1C	0	0	0	45.8
COC(=O)C1=C(C)N(Cc2cccnc2)C(=O)/C1=C\c1ccc(Cl)cc1Cl	0	0	0	0
Cc1nc(C(=O)N2CCC(C(Cc3ccccc3)N(C)C(=O)c3ccccn3)CC2)cs1 (configuration not stated)	0	0	0	0
COc1ccc(-c2nc(NCCN(C(C)C)C(C)C)c3ncn(-c4ccsc4)c3n2)cn1	0	0	0	35
O=C(CN(c1ccccc1)S(=O)(=O)c1ccccc1)N1CCOCC1	0	0	0	0
CC(C)c1ccc(-c2cc(C(=O)O)c3ccccc3n2)cc1	0	0	0	74
Cc1ccc(Nc2c([N+](=O)[O-])sc3ccccc23)cc1	0	0	0	48
COc1cc(Nc2nccn3c(-c4ccc(F)c(Cl)c4)cnc23)cc(OC)c1OC	0	0	0	53
O=C(O)CNc1cc(N2CCCCCC2)c2noc3c2c1C(=O)c1ccccc1-3	61.1	0	0	76.8
O=C(c1ccc(S(=O)(=O)c2cccc(Cl)c2)c([N+](=O)[O-])c1)N1CCOCC1	0	0	0	32
Oc1ccccc1-c1cc(-c2ccccc2)no1	0	0	0	0
COc1cc(NC(=O)c2sc3nc(N)c(C#N)cc3c2N)cc(OC)c1OC	0	0	0	0
CC(=O)c1ccc(OCCCC(=O)Nc2cccc(Br)c2)cc1	0	0	0	0
